# About 5,800 (36%) of roughly 16,000 compounds were called active. Inconclusive results (about 23%) are left out. Calls follow the shape of the dose curve; as a rule, active = well fitted curve in the direction sought with a large enough effect; inconclusive = small, poorly fitted or top-dose-only effect, or effect the other way; inactive = no such curve, though single readings can be large or run the other way. The list shows a part of the results.
# Target: Cytochrome P450 2C19 (Homo sapiens) (UniProt P33261)
# Sequence (P33261 whole entry, looked up): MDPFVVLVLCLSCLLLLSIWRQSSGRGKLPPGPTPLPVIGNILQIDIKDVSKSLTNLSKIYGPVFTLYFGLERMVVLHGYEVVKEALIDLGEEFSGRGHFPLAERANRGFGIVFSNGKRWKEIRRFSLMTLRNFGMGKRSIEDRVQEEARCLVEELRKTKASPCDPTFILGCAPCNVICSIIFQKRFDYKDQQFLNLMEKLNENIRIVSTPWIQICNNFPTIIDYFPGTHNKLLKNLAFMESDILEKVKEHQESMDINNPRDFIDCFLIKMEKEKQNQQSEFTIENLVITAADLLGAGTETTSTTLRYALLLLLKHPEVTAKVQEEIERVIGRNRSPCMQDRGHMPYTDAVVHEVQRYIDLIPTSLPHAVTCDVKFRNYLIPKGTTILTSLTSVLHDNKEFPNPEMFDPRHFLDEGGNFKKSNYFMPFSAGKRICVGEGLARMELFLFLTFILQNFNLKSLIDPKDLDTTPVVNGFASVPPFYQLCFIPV
# Experiment: Cytochrome panel assay with activity outcomes
# Details: recombinant CYP, pro-luciferin dealkylation, luminescence, p450-cyp2c19; series mostly up to 57.1 µM; activity, negative = inhibition: at the top concentration
# % is scaled to controls: 0 for no effect and ±100 for the full control effect.
Structure (SMILES),AC50,"activity, negative = inhibition"
Cn1cc(-c2nc3cnc(Oc4cccc(Cl)c4)nc3n(CCC#N)c2=O)c2ccccc21,,-28% (inactive)
O=c1ncn(-c2ccccc2F)c2ncccc12,,-27% (inactive)
NC(N)=N/N=C\c1ccc(O)c(C(=O)O)c1,,16.2% [at 11.4 µM] (inactive)
CO[C@@H]1COC(=O)C/C=C\[C@@H](C)COC(=O)[C@H](COCc2ccccc2)NC(=O)C/C=C\[C@H]1C,,-16.4% [at 11.4 µM] (inactive)
c1cncc(CNc2nc(-c3ccc4c(c3)OCO4)nc3ccccc23)c1,10 µM (active),
CCCC[C@@H]1C[C@H]1C(NC(=O)c1ccco1)c1ccc(Cl)cc1 (some centres undefined),0.316 µM (active),
O=C(c1cnccn1)N1CCC2(CC1)CCN(C(c1ccccc1)c1ccccc1)CC2,,-17.6% (inactive)
Cc1nc(NCc2ccco2)c2c3c(sc2n1)CCC3,10 µM (active),
CN(Cc1ccco1)c1ccnc(-c2ccccc2C(F)(F)F)n1,7.94 µM (active),
COc1ccc(Nc2ncc3nc(-c4cccs4)c(=O)n(Cc4cccc(OC)c4)c3n2)cc1,,-33% (inactive)
Cc1c(-c2c(C#N)c(N)nc3c2CCCCCC3)cnn1C,14.1 µM (active),
O=C(CSc1nc2ccc([N+](=O)[O-])cc2s1)c1ccc2ccccc2c1,,-43.1% [at 11.4 µM] (inactive)
O=C(NC1CCCC1)C1CC(c2ccc(F)cc2)=NO1 (centres undefined),10 µM (active),
O=C(CCC1CCCCC1)Nc1c2c(nn1-c1ccc(F)cc1)CS(=O)(=O)C2,15.8 µM (active),
CCCCC(=O)Nc1ccc(C)c(O)c1,15.8 µM (active),
CCc1nnc(NC(=O)CSc2ncnc3c2cnn3-c2ccc(OC)cc2)s1,,-18.2% (inactive)
COc1ccccc1CNc1ncncc1-c1cccc(C#N)c1,3.16 µM (active),
CCCCC1CCC(c2nc(-c3ccccn3)no2)CC1 (centres undefined),22.4 µM (active),
CCOC(=O)C1=C(COc2ccc(F)cc2Cl)NC(=O)NC1c1cc(C)ccc1C (centres undefined),7.08 µM (active),
O=C(O)CCNc1ncnc2nc[nH]c12,,35.9% [at 11.4 µM] (inactive)
CC(C)(C)c1nnc(NC(=O)c2cc(-c3ccccc3)nc3ccccc23)s1,5.01 µM (active),
COc1ccc(-n2c(=O)cnc3cnc(N4CCNCC4)nc32)cc1,,-4.4% (inactive)
Cc1ccc(-n2c(=O)c3sccc3n(CC(=O)NCc3ccco3)c2=O)cc1F,,28.2% (inactive)
CC1(C)CC(=O)C(C=NCCN2CCN(C(=S)Nc3ccc(F)cc3)CC2)=C(O)C1,10 µM (active),
CCOCCCNC(=O)C1CCN(S(=O)(=O)N2CC(C)CC(C)C2)CC1 (centres undefined),,-22.9% (inactive)

Structure (SMILES),AC50,"activity, negative = inhibition"
COc1ccc2cc(CCNC(=O)C3CC3)c(=O)[nH]c2c1,,15.9% (inactive)
C=CCN1CCc2c(cc(O)c(O)c2Br)[C@H](c2ccccc2)C1,,-43.7% (inactive)
Cc1ccc(S(=O)(=O)c2c(C)nn(C(C)(C)C)c2OC(=O)c2cccs2)cc1,1 µM (active),
CN1CCN(CCCNC(=O)C2CCN(c3nnc(-n4cccc4)s3)CC2)CC1,,-20.2% (inactive)
O=C(O)/C=C\[C@H](O)c1ccc(Cl)cc1,,36% (inactive)
COCCn1c(=O)c(-c2ccccc2)nc2cnc(OC)nc21,,-40% (inactive)
Cc1cccc(CSc2cccc3cccnc23)c1,2.24 µM (active),
Nc1ccc2c3c(cccc13)C(=O)NC2=O,,22.5% (inactive)
CS(=O)(=O)N1CCC2(CC1)CN(C(c1ccccc1)c1ccccc1)C2,,6.14% (inactive)
Cc1cnc(NC(=O)CSc2ccc(Cl)cc2)s1,2 µM (active),
COC(=O)COc1ccc(/C=C2/SC(=O)N(CC(=O)N3CCCC3)C2=O)cc1Br,,-5.79% (inactive)
CC(=O)N1CCC2(CCCN(c3cccc(-c4ccccc4)c3)C2)CC1,15.8 µM (active),
CCCc1nc2ccccc2c(C(=O)OCC(=O)Nc2cccc(S(=O)(=O)N3CCOCC3)c2)c1CC,3.55 µM (active),
N.N.O=C(O)C1(C(=O)O)CCC1.[Pt],3.98 µM (active),
O=S(=O)(c1ccccc1)N1CCC2(CC1)CN(Cc1nccs1)C2,,-10.2% (inactive)
CNc1ncnc2c1ncn2[C@H]1C[C@@H](OP(=O)(O)O)[C@H](COP(=O)(O)O)O1,,6.61% (inactive)
O=c1cc(-c2ccc(O)cc2)oc2cc(O)cc(O)c12,7.94 µM (active),
CCN(CC)S(=O)(=O)c1ccc2c(c1)nc(SCC(=O)N1CCOCC1)n2-c1ccccc1OC,,-25.7% (inactive)
COc1ccc(S(=O)(=O)N2CCCCCC2)cc1N(C)S(=O)(=O)c1ccc(Cl)cc1,5.01 µM (active),
CCOC(=O)C(CC)(CC)C(=O)/C=C/c1ccc(Br)cc1,2.82 µM (active),
Cc1cccc(OCCn2c(S(=O)(=O)O)nc3ccccc32)c1,inactive,
CC(=O)NC(Cc1ccc(F)cc1)C(=O)O (centres undefined),inactive,
Cc1ccc(NC(=O)Cn2nc([N+](=O)[O-])c(Br)c2C)cc1C,5.62 µM (active),
Cc1cc(=O)[nH]c(-n2[nH]c3c(c2=O)CCCC3)n1,,-22.6% (inactive)

# Reference: PubChem BioAssay AID1851 (National Center for Advancing Translational Sciences (NCATS), 2009)
